Sm TGR block: qHTS Assay for the Inhibitors of Schistosoma Mansoni Peroxiredoxins; Schistosoma mansoni thioredoxin glutathione reductase (TGR), Q962Y6; purified TGR, DTNB reduction, TNB absorbance 405 nm; Potency, µM (highest dose often 114 µM), usual class: inhibitors; hit rate 3% among 360,000; active = well fitted inhibition curve with a large enough effect; inconclusive = small, poorly fitted or top-dose-only effect; inactive = no such curve, though single readings can be large or run the other way; note: nearly all actives have a fitted effect of over 60% in size
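TGR 20 nM + NADPH 100 uM (dispensed conc.), cpd preinc 15 min RT; start with NADPH (500 uM addition) then DTNB (15 mM addition). Kinetic TNB absorbance, 405 nm filter. Four-parameter Hill fit across titration.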
SARS PLpro yeast: qHTS of Yeast-based Assay for SARS-CoV PLP; S. cerevisiae expressing SARS-CoV PLpro, growth rescue; Potency, µM (titrated, usually from 32.9 µM), actives largely listed as activators; hit rate 0.19% among 330,000; calls by dose curve; note: nearly all actives have a fitted effect of over 55% in size
Of the large screens only hits and unclear results are named; the others gave an inactive call. An excerpt weighted towards active compounds, which were near 3% of everything screened.

CCOc1ccc(N2C(=O)CC(NC3CCN(C(=O)c4ccc(F)cc4)CC3)C2=O)cc1 (centres undefined)	Sm TGR block 18µM
Cc1ccc(CNC(=O)C2CCCN(c3nc4c(C)cc(C)cc4s3)C2)cc1 (centres undefined)	none (no result: SARS PLpro yeast)
CCOc1ccc(CC(=O)NNC(=O)/C=C/C(=O)O)cc1	Sm TGR block 18µM
Cc1ccc(N2C(=O)C3C4C=CC(CNC(=S)N5CCN(c6cccc(C)c6)C(C)C5)(O4)C3C2=O)cc1 (centres undefined)	Sm TGR block 3.2µM
O=C(Cc1ccccc1)NCC(=O)N/N=C/c1cccs1	none
CC1=C(C(=O)Nc2ccccc2)C(c2ccco2)n2ncnc2N1 (centres undefined)	none
COn1c2c(c3c4nonc4ccc31)CCCC2	Sm TGR block 28µM
CCc1nc2ccc(C(=O)NCc3ccccc3C)cc2nc1CC	none (no result: SARS PLpro yeast)
Cc1occc1-c1nnc(SCC(=O)c2ccc(F)cc2)n1Cc1ccco1	Sm TGR block 22.4µM
O=C(CSc1nnc(-c2ccc(O)cc2)n1Cc1ccco1)c1ccccc1	Sm TGR block 44.7µM
O=C(COC(=O)CCS(=O)(=O)c1ccccc1)Nc1ccccc1	Sm TGR block 8.9µM
O=C(/C=C/c1ccc(-c2ccccc2[N+](=O)[O-])o1)c1ccccc1	Sm TGR block inconclusive
O=C(NCCN1CCOCC1)NC1(C(F)(F)F)Oc2ccc(Cl)cc2O1 (centres undefined)	none
O=C(/C=C/c1ccccc1Cl)Nc1ccccc1	none
COc1ccc(C(=O)NC(=S)NCc2ccccc2)cc1OC	none (no result: Sm TGR block)
COc1ccccc1N1CCN(C(c2cc3ccc(C)cc3[nH]c2=O)c2nnnn2C2CCCC2)CC1 (centres undefined)	Sm TGR block inconclusive
Cc1c(NC(=O)c2cccc3c(Cl)cccc23)cccc1-c1nc2ccccc2o1	none (no result: SARS PLpro yeast)
Cc1ccc(CCNC(=O)c2cc3ccccn3n2)cc1	none (no result: SARS PLpro yeast)
CCOc1ccc(N2C(=O)CC(NCCc3ccc(S(N)(=O)=O)cc3)C2=O)cc1 (centres undefined)	none
CCOc1ccccc1NC(=O)Cn1c(=O)n(-c2ccc(F)cc2)c(=O)c2sc3ccccc3c21	none (no result: SARS PLpro yeast)
Cc1ccc(N2C(=O)[C@@H]3C(c4cccnc4)=NO[C@@H]3C2=O)cc1	Sm TGR block 7.94µM
S=c1[nH]nc(-c2ccccn2)n1/N=C/c1ccccc1	none
COC(CN(C(=O)CCl)C(C(=O)NC1CCCC(C)C1C)c1ccc(C)cc1)OC (centres undefined)	Sm TGR block 40µM
O=C1/C(=C/c2ccc(O)cc2)COc2ccccc21	Sm TGR block inconclusive
Cc1cc(C)cc(NC(=O)c2cc(S(=O)(=O)N3CCCCC3)c[nH]2)c1	none (no result: SARS PLpro yeast)
COc1cc(CNCCN(C)C)c(Br)cc1OCC(=O)NCc1ccccc1	none
COc1ccc(CNC(=O)C(c2ccncc2)N(C(=O)Cc2cccs2)c2ccccc2)cc1 (centres undefined)	none
CCc1cnc2c(c1SCC(=O)c1ccc(Cl)cc1)c(=O)n(C)c(=O)n2C	none (no result: SARS PLpro yeast)
COC(=O)c1ccc(N2C(=O)Cc3cc(OC)c(OC)cc3C2c2ccc(F)cc2)cc1 (centres undefined)	none (no result: SARS PLpro yeast)
COc1ccccc1C(=O)Nc1cc(-c2cccc(Br)c2)nn1-c1ccccc1	none (no result: SARS PLpro yeast)
COc1ccc(N2C(=O)[C@@H]3C(c4cccnc4)=NO[C@@H]3C2=O)cc1	Sm TGR block 7.08µM
CN(Cc1ccccc1)C(=O)c1ncn(C)c1C(=O)N(C)Cc1ccccc1	Sm TGR block 20µM
O=C(CCCSc1nc(-c2ccco2)cc(C(F)(F)F)n1)Nc1ccc2c(c1)OCO2	none (no result: SARS PLpro yeast)
COc1cccc(CNC(=O)c2ccc3nc(-c4ccccc4)c(-c4ccccc4)nc3c2)c1OC	none (no result: SARS PLpro yeast)
Cc1nnsc1C(=O)N/N=C/c1ccccc1	none
CCOc1ccc(C(c2c(O)cc(C)n(Cc3ccco3)c2=O)N2CCN(C)CC2)cc1 (centres undefined)	Sm TGR block 7.94µM (no result: SARS PLpro yeast)
COc1ccc(-c2nc(C)c(CCNC(=O)C(=O)Nc3cccc(F)c3)s2)cc1OC	none (no result: SARS PLpro yeast)
CCN(CC)CCCNC(=O)c1ccc2c(c1)NC(=O)C(CS(=O)(=O)Cc1cccc(Br)c1)N2 (centres undefined)	none (no result: SARS PLpro yeast)
CC1CCN(C(c2ccc(N(C)C)cc2)c2nnnn2C(C)(C)C)CC1 (centres undefined)	Sm TGR block 5.62µM
OCCc1ccc(-c2ccc(Cl)cc2)o1	Sm TGR block 45µM
CCOC(=O)C1CCN(c2c(C(=O)c3ccc(OC)cc3)cnc3ccccc23)CC1	none (no result: SARS PLpro yeast)
Cc1c(O)c(=O)ccn1Cc1ccccc1	SARS PLpro yeast 10µM
Cc1[nH]c2ccccc2c1SCC(=O)N1CCC(C)CC1	none
CN(Cc1cnccn1)C(=O)CC1C(=O)NCCN1Cc1c(F)cccc1Cl (centres undefined)	Sm TGR block 31.6µM
Cc1cc(C)c(/C=C/c2onc(C)c2S(=O)(=O)N2CCC(C(=O)NCC(C)c3ccccc3)CC2)c(C)c1 (centres undefined)	none (no result: SARS PLpro yeast)
Cc1cc(NC(=O)COCc2cc(-c3ccc(F)cc3)on2)ccc1Br	none (no result: SARS PLpro yeast)
Cc1cc2oc3c(c(=O)c2cc1C)C1(C(=O)N(C)c2ccccc21)N(CCO)C3=O (centres undefined)	none (no result: SARS PLpro yeast)
O=C(CCN1CCCCCC1)c1ccccc1	none
Cc1ccc(C(O)C(=O)c2ccco2)cc1 (centres undefined)	none
Cc1ccc(-c2nc(CS(=O)CC(=O)NC3CCC(C)CC3)c(C)o2)cc1 (centres undefined)	Sm TGR block 14µM
CCN(CC)CCN(Cc1cc2cc3c(cc2[nH]c1=O)OCCO3)C(=S)NCCCN(C)C	Sm TGR block inconclusive
CCc1ccc(NC(=O)CC2C(=O)N(c3cccc(C)c3)C(=O)N2Cc2cccs2)cc1 (centres undefined)	none (no result: SARS PLpro yeast)
CCn1c(SCC(=O)N2CCC(C)CC2)nnc1-c1ccccc1O	none (no result: SARS PLpro yeast)
CCOC(=O)N1CCN(S(=O)(=O)c2cc([N+](=O)[O-])ccc2C)CC1	none (no result: Sm TGR block)
CSc1nc(NCc2ccco2)c2sc3nc(C(C)C)c4c(c3c2n1)CC(C)(C)OC4	Sm TGR block inconclusive
CCOc1ccc(NC(=O)c2sc(-n3nc(C)c(CCC(C)C)c3C)nc2C)cc1	none (no result: SARS PLpro yeast)
CC(=O)Cc1nsc(NC(=O)c2ccc(COc3ccccc3)o2)n1	Sm TGR block 45µM
O=C(/C=C/c1c(F)cccc1Cl)Nc1ncccn1	none
COc1ccc(CNc2ncnc3c2nnn3C)cc1	none (no result: SARS PLpro yeast)
Cc1ccc(C(=O)N2CCN(c3ccc(NC(=O)c4ccc(Br)o4)cc3)CC2)cc1	none
COc1ccc(C(C)=O)cc1COC(=O)CCNS(=O)(=O)c1ccc(C(C)=O)cc1	Sm TGR block 10µM, SARS PLpro yeast inconclusive
COC(=O)C1=C(O)/C(=C\c2sccc2C)N=C1C	none
CCOC(=O)CN1c2ccccc2NC(=O)CC1C (centres undefined)	Sm TGR block 32µM
CCOC(=O)N1CCN(Cc2cc(Cl)c3cccnc3c2O)CC1	Sm TGR block 32µM
CC(=O)Nc1ccc(NC(=O)CSc2nc(N)c(NC(=O)c3ccccc3F)c(=O)[nH]2)cc1	Sm TGR block 89µM
